From PubChem BioAssay (NCATS)
Records with an inconclusive call do not appear. The source made the active and inactive calls. The call rests on the fitted dose curve; in most records, active means well fitted curve in the direction sought with a large enough effect; inconclusive means small, poorly fitted or top-dose-only effect, or another doubt; inactive means no such curve, though single readings can be large; an effect the other way counts as inactive or inconclusive.

Key:
[1] = Vero cells viability qHTS for Zika virus inhibitors (AID 1347167)
Outline: (§1)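 Compounds were tested in concentration series on cells grown in DMEM containing 4% FBS. After 24 to 48 hours, cellular ATP was measured by luminescence with CellTiter Glo.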

[2] = HepG2 cells viability qHTS for Zika virus inhibitors (AID 1347168)
Outline: as §1

[3] = OV-KATE Cancer Cell Toxicity qHTS against the NCATS CANVASS Library (AID 1347345)
Outline: (§2)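 Toxicity is measured over 72 h of compound exposure at 37 degrees C under 5% CO2. Each well holds 1000 cells, pre-incubated for 4 hours before dosing across an 11-point range. CellTiter-Glo luminescence gives viability.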

[4] = HPAF-II Cancer Cell Toxicity qHTS against the NCATS CANVASS Library (AID 1347346); further: series mostly up to about 38 µM; nearly all actives have a fitted effect of over 55% in size
Outline: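 Luminescence from CellTiter-Glo, added after 72 h compound exposure and a 15 min room-temperature incubation, served as the viability readout. HPAF-II cells (1000/well) received an 11-point concentration series.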

[5] = UWB1.289 Cancer Cell Toxicity qHTS against the NCATS CANVASS Library (AID 1347347); further: series mostly up to about 38 µM; nearly all actives have a fitted effect of over 60% in size
Outline: as §2

[6] = OV-SAHO Cancer Cell Toxicity qHTS against the NCATS CANVASS Library (AID 1347348); further: series mostly up to about 38 µM; nearly all actives have a fitted effect of over 55% in size
Outline: as §2

[7] = SW1088 Cancer Cell Toxicity qHTS against the NCATS CANVASS Library (AID 1347350); conditions: outcome: dose series up to 38.3 µM; further: series mostly up to about 38 µM; nearly all actives have a fitted effect of over 75% in size
Outline: as §2

[8] = U-118MG Cancer Cell Toxicity qHTS against the NCATS CANVASS Library (AID 1347351); further: series mostly up to about 38 µM
Outline: as §2

[9] = COV-362 Cancer Cell Toxicity qHTS against the NCATS CANVASS Library (AID 1347352); further: series mostly up to about 38 µM
Outline: (§3)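 Luminescent ATP read-out (CellTiter-Glo, 15min at room temperature) measures survival after cells face an 11-point compound series for 72 hours at 37 degrees C/5% CO2.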

[10] = A2780 Cisplatin Sensitive Ovarian Cancer Cell Toxicity qHTS against the NCATS CANVASS Library (AID 1347353); conditions: outcome: dose series up to 46.1 µM; further: series mostly up to about 46 µM; nearly all actives have a fitted effect of over 60% in size
Outline: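 Luminescent ATP content (ATPLite, 10 min at room temperature) served as the read-out after cells had been exposed to compounds for 72 hours at 37 °C. Dosing followed an 11-point concentration series.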

[11] = UWB1.289-WTBRCA1 Cancer Cell Toxicity qHTS against the NCATS CANVASS Library (AID 1347354)
Outline: as §3

[12] = HEK-293 Cancer Cell Toxicity qHTS against the NCATS CANVASS Library (AID 1347355); conditions: outcome: dose series up to 46.1 µM; further: series mostly up to about 46 µM; nearly all actives have a fitted effect of over 65% in size
Outline: as §3

[13] = HPAF-II 24hr Apoptosis Induction qHTS against the NCATS CANVASS Library (AID 1347356)
Outline: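 Luminescent caspase-3/7 signal (DEVD substrate, Caspase-Glo) served as read-out, taken 15 min after reagent addition to HPAF-II cells exposed 24 h to compounds.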

[14] = HEK293 18hr Apoptosis Induction qHTS against the NCATS CANVASS Library (AID 1347357)
Outline: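 Cells seeded at 500/well in DMEM + 10% FBS. Compounds pinned, 11 concentrations. 18 h, 37 degrees C/5% CO2. Caspase-Glo 3/7 added, 15 min RT dark, luminescence read.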

[15] = HPAF-II 12hr Apoptosis Induction qHTS against the NCATS CANVASS Library (AID 1347358)
Outline: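 500 HPAF-II cells/well; cmpds 11-pt; 12 hr, 37 degrees C/5% CO2; Caspase-Glo 3/7 added, 15 min RT dark; luminescence read. Doxorubicin titration as control.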

[16] = HEK293 24hr Apoptosis Induction qHTS against the NCATS CANVASS Library (AID 1347359)
Outline: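 Caspase-3/7 activation measured as luminescence from the DEVD-based Caspase-Glo reagent, 15 min at room temperature, following 24-hour compound treatment of HEK293 cells.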

[17] = HPAF-II 18hr Apoptosis Induction qHTS against the NCATS CANVASS Library (AID 1347360)
Outline: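 Seed HPAF-II cells at 500/well in DMEM + 10% FBS, pin-transfer compounds, incubate 18 hours at 37 degrees C/5% CO2, add Caspase-Glo 3/7 reagent, wait 15 min, read luminescence.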

[18] = HEK293 12hr Apoptosis Induction qHTS against the NCATS CANVASS Library (AID 1347361)
Outline: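 Cells are seeded, dosed with an 11-point compound series and incubated 12 hours. Caspase-3/7 activity is detected by luminescent DEVD-substrate reagent after 15 minutes at room temperature.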

[19] = test system: NAD(P)H diaphorase (Clostridium kluyveri); assay: Diaphorse counterscreen qHTS: Assay Interference Panel against the NCATS CANVASS Library (AID 1347362)
Outline: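 Counterscreen for coupling-enzyme interference: resorufin fluorescence from resazurin/NADH turnover, read after 5 min at room temperature. Compounds were tested over an 11-point series after 15 min dark preincubation with diaphorase in PBS-Tween.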

[20] = target: Luciferin 4-monooxygenase (Photinus pyralis) (UniProt P08659); assay: Firefly luciferase counterscreen qHTS: Assay Interference Panel against the NCATS CANVASS Library (AID 1347363); further: series mostly up to about 57 µM
Outline: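 Luminescence inhibition readout: compounds (11-point qHTS) sat 15 min at room temperature with substrate mix (0.013 mM luciferin and ATP), then firefly luciferase was added and signal read 5 min later.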

Measured: Potency

Luciferin 4-monooxygenase (Photinus pyralis), sequence (P08659 whole entry, looked up): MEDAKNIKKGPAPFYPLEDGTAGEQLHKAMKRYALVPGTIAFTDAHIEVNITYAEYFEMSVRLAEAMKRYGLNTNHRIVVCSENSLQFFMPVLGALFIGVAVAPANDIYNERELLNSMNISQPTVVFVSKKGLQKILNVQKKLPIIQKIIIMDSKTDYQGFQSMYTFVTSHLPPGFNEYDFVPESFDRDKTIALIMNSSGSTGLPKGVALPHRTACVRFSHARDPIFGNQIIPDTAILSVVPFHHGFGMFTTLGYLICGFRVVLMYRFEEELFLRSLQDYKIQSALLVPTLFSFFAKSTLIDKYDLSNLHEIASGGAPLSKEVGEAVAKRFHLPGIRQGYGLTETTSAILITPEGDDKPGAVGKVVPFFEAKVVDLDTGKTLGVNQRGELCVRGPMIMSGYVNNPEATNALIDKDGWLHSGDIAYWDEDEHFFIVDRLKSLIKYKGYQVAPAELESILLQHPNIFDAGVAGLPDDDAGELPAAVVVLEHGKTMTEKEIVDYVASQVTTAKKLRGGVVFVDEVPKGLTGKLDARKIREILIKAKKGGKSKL

CC(C)N=c1cc2n(-c3ccc(Cl)cc3)c3ccccc3nc-2cc1Nc1ccc(Cl)cc1
inactive: [1]

CC(C)C(=O)c1cn(CC(=O)COc2ccc(Oc3ccccc3)cc2)c2ccc(C(=O)O)cc12
inactive: [1] | [2]

CC(C)(O)C1CC=C(C(=O)OCC2OC(Oc3c(O)cc(C(=O)O)cc3O)C(O)C(O)C2O)CC1 (configuration not stated)
inactive: [1] | [2]

CC(C)c1cc2c(c(O)c1O[C@@H]1O[C@H](CO)[C@@H](O)[C@H](O)[C@H]1O)CC1(O)CCC(O)C(C)(C)C1CC2 (some centres not stated)
inactive: [1] | [2]

O=C(O)c1cc(O)c2cccc(O)c2c1O[C@@H]1O[C@H](CO)[C@@H](O)[C@H](O)[C@H]1O
inactive: [1] | [2]

O=C(/C=C/c1c(C(=O)O)[nH]c2cc(Cl)cc(Cl)c12)Nc1ccccc1
inactive: [1] | [2]

O=C(O)c1cnn(-c2nc3cc(OC(F)(F)F)c(Cl)cc3[nH]2)c1
inactive: [1] | [2]

CC1(C)CCC(C)(C)c2cc3c(cc21)Sc1ccccc1N=C3c1ccc(C(=O)O)cc1
inactive: [1] | [2]

CC1=C2C(=O)O[C@@H](c3ccoc3)[C@]2(C)CCC1
not listed: [1] | [2]
inactive: all other assays above

O=C(O)c1ccc(CCCc2ccc(OCCc3ccc(F)cc3)cc2)o1
inactive: [1] | [2]

COc1cccc(-n2nc(C(=O)O)cc2-c2ccc(C3CCCCC3)c(Cl)c2)c1
inactive: [1] | [2]
